Bioassay records as filed in PubChem.
Only some compounds are listed: those with a hit (about 12% of all), similar ones and a draw of the others.
G9a block – blocks human histone lysine methyltransferase G9a; Q96KQ7; G9a H3K9 monomethylation, AlphaScreen, 2 h; Potency, µM (highest dose often 102 µM), most hits filed as inhibitors; actives 8.8% (n = 350,000); AID 504332; note: nearly all actives have a fitted effect of over 75% in size
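Enzyme 20 nM + cpd, 15 min RT; add b-H3K9 pep 500 nM / SAM 20 uM; 2 h RT; anti-H3K9me1 Ab 0.5 ug/mL + SA donor / anti-rabbit acceptor beads 20 ug/mL each, 10 min; AlphaScreen read.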
JMJD2A Tudor – blocks the human JMJD2A Tudor domain | O75164 | AlphaScreen JMJD2A-Tudor / H3K4me3 peptide binding | Potency, µM (top dose mostly 114 µM), usual class: inhibitors | actives 4.4% (n = 390,000) | AID 504339; note: nearly all actives have a fitted effect of over 50% in size
HP1b chromo inh – HP1-beta chromodomain-methylated histone interaction inhibition. actives 0.56% (n = 390,000). AlphaScreen HP1-beta / biotin-H3K9me3 peptide binding. Potency, µM (top dose mostly 114 µM), actives largely listed as inhibitors; note: nearly all actives have a fitted effect of over 70% in size
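HP1-beta protein (50 nM final) preincubated 30 min at room temperature with biotinylated H3(1-18)K9me3 peptide (50 nM) in PBS pH 7.4, 0.01% Tween-20, then compound added for 30 min. AlphaScreen streptavidin donor/nickel chelate acceptor beads (10 ug/mL final), 30 min dark, luminescence read.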
Sfp inh – inhibitors of Bacillus subtilis Sfp phosphopantetheinyl transferase; Q9F4F7; Biochemical Sfp PPTase activity, qHTS; Potency, µM, usual class: inhibitors; actives 3.5% (n = 310,000); AID 1490;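 note: the enzyme is Sfp with the accession as filed and its product quenches rhodamine fluorescence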
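Buffer: 50 mM Hepes-Na pH 7.6, 10 mM MgCl2, 0.01% Nonidet P-40, 0.01% BSA. Enzyme 15 nM, pre-exposed to compound 15 min; substrates then added and fluorescence change tracked over 30 min.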
BAZ2B inh – BAZ2B (human) inhibition; actives 4.4% (n = 360,000); Potency, µM (top dose mostly 114 µM), most hits filed as inhibitors; Q9UIF8; AlphaScreen BAZ2B-H3K14Ac peptide displacement; note: nearly all actives have a fitted effect of over 60% in size
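AlphaScreen luminescence quantifies BAZ2B engagement of H3K14Ac peptide; the protein and biotinylated peptide are both at 50 nM final, buffer PBS pH 7.4 with 0.01% Tween-20, all steps at room temperature.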
Hits are given with their value; - = inactive; ? = inconclusive; . = no result shown; [ ] = remark or other dose. Calls come from the whole dose curve; as a rule, active = well fitted curve in the direction sought with a large enough effect; inconclusive = small, poorly fitted or top-dose-only effect, or another doubt; inactive = no such curve, though single readings can be large; an effect the other way counts as inactive or inconclusive.

SMILES	G9a block	JMJD2A Tudor	HP1b chromo inh	Sfp inh	BAZ2B inh
Cc1ccc(S(=O)(=O)n2nc(C)c(S(=O)(=O)N3CCC(C)CC3)c2C)cc1	-	79µM	-	.	-
Cc1cc(Cl)cc(C)c1OCCCCCn1ccnc1	?	?	-	-	32µM
C=CC(C1=CC(=O)C(OC)=CC1=O)c1ccc(OC)cc1 (stereo unspecified)	.	.	.	39.8µM	.
C=CCn1c(C)nnc1SCC(=O)Nc1oc(C)c2c(C)n[nH]c(=O)c12	32µM	-	-	.	-
O=C(C[n+]1cccc(C(=O)N/N=C/c2ccc(Br)cc2)c1)c1ccccc1	1.41µM	?	-	.	-
CC(=O)c1c(N2CCN(CCO)CC2)nc(=S)n(-c2ccccc2)c1C	-	-	-	-	-
Cn1ncc2c(Nc3ccc([N+](=O)[O-])cc3)nc(Cl)nc21	-[12.7 µM]	-	-	-	-
O=C(N/N=C/c1cn(Cc2cccc(F)c2)c2ccccc12)c1cc(O)cc(O)c1	.	7.08µM	11.2µM	-	6.31µM
CC(C(=O)Nc1ccccc1F)N1CCN(C)CC1 (stereo unspecified)	?	.	.	?	50.1µM
O=C(NC(NC(=S)Nc1ccccc1Cl)C(Cl)(Cl)Cl)c1cccc(Cl)c1 (stereo unspecified)	-	-	-	-	-
Cc1nc(-c2ccc(C(=O)Nc3cccc(Br)c3)cc2)cs1	-	-	-	50µM	?
N#CCCn1c(=O)c(CCc2ccccc2)nc2cnc(Nc3ccccc3)nc21	-[0.501 µM]	.	.	-	.
O=C(CN1C(=O)NC2(CCCC2)C1=O)N1CCN(S(=O)(=O)c2ccccc2)CC1	-	-	-	-	.
Cc1cccc(NCc2nc3ccccc3n2Cc2ccccc2)c1	?	?	-	-	?
COc1cccc(OC)c1OCCCCN1CCC(Cc2ccccc2)CC1	13µM	3.2µM	?	-	28µM
CC(=O)Nc1ccc(N2CCCCC2)cc1	?	-	-	-	-
Cc1cc(C)c(NC(=O)c2cccc(NC(=O)c3ccco3)c2)c(C)c1	-	-	-	-	-
Cc1ccc2cccc(Oc3ncnc4scc(-c5ccc(Cl)cc5)c34)c2n1	-	-	-	-	-
CCNC(=O)c1sc(=S)n(-c2ccc(C)cc2)c1N	32µM	-	?	56µM	-
Cc1cc([N+](=O)[O-])nn1CCCC(=O)Nc1cc(Oc2ccc(F)cc2)cc([N+](=O)[O-])c1	?	-	-	-	-
Cc1cc(/C=C(\C#N)c2nc3ccccc3[nH]2)c(C)n1C	-	-	-	-	-
O=c1c2ccccc2nc2sc3ccccc3n12	-	-[11.4 µM]	-	-	-
CCOc1ccc(NCc2nc3ccccc3n2CCOc2ccccc2)cc1	32µM	18µM	-	-	11µM
O=C(COC(=O)Cn1cnc2ccccc21)Nc1ccc(OC(F)F)cc1	.	-	-	.	.
NC(=O)c1cc(S(=O)(=O)NCC2CCC(C(=O)Nc3ccc(Cl)cc3)CC2)cs1 (stereo unspecified)	-	-	-	.	-
SMILES	G9a block	JMJD2A Tudor	HP1b chromo inh	Sfp inh	BAZ2B inh
N#Cc1ccccc1S(=O)(=O)N1CCN(S(=O)(=O)c2ccc3c(c2)OCCO3)CC1	.	-	.	.	.
COc1cc(C(=O)Nc2ccc(N3CCOCC3)cc2)ccc1OCc1c(C)noc1C	50µM	-	-	-	-
CC(C)Oc1ccc(N2CC(C(=O)NC3=NCCS3)CC2=O)cc1 (stereo unspecified)	-	-	-	-	-
CCOn1c(=O)c(-c2ccccc2)[n+]([O-])c2ccccc21	-	-	-	-	-
O=C1N(Cc2cccc(Cl)c2)C[C@@H]2C[C@@H](c3ccccn3)N3CCC[C@@]123	25.1µM	-	-	50.1µM	79.4µM
CCNc1nc(NCC)nc(N(C)N)n1	-	28µM	-	-	25µM
Cn1c(/C(C#N)=C/c2ccc(C(F)(F)F)cc2)nc2ccccc21	-	-	-	.	-
C/C(=N\NC(=O)C1(C)CC1(Br)Br)c1cccc(NC(=O)c2ccc(C)o2)c1 (stereo unspecified)	.	-	-	-	?
O=S(=O)(c1ccccc1Br)N1CCN(c2ncccn2)CC1	-	-	-	-	-
COc1cccc([C@@H]2Oc3ccc(Br)cc3C[C@H]2OC(=O)N[C@H](C)C2CCCCC2)c1	.	.	.	-	.
Cc1ccc(S(=O)(=O)Nc2nc(C)c(NC(=O)OCCCl)s2)cc1	-[2.33 µM]	-	-	50.1µM	?
O=C(Nc1nnc(-c2ccco2)s1)C1CCCCC1	-	-	-	50µM	50µM
CCOc1ccc(C2C(C(=O)c3ccco3)=C(O)C(=O)N2CCCn2ccnc2)cc1OC (stereo unspecified)	.	-	-	-	50.1µM
Cc1ccc(Nc2ncnc3c2nnn3Cc2ccccc2)cc1	-	-	-	-	-
CCN(CC)CCNC(C(=O)Nc1cccc(C(C)=O)c1)c1ccccc1 (stereo unspecified)	?	1.1µM	?	?	56µM
O=S(=O)(c1ccc2c(c1)OCO2)N1CCN(S(=O)(=O)c2c(F)cccc2F)CC1	.	-	.	.	.
c1ccc(-n2cnc3cc(NCc4ccncc4)ccc32)cc1	?	56µM	-	-	?
Cc1cc(NC(=O)COC(=O)c2cc([N+](=O)[O-])ccc2N2CCOCC2)ccc1Br	?	?	-	.	-
CCC(=O)Nc1c(-c2cccs2)c(=O)c2ccccc2n1C	?	-	-	89µM	-
CCOc1ccc(CNC(=S)N/N=C\c2ccc([N+](=O)[O-])cc2)cc1	?	-	-	56µM	-
